Measurements as given in PubChem BioAssay (NCATS).
“And” between values parts separate entries of the source, which are not always exact repeats. Identical values can stand only once. Results filed as inconclusive are left out. The source made the active and inactive calls. Calls follow the shape of the dose curve; as a rule, active = well fitted cell-killing curve with a large enough effect; inconclusive = small, poorly fitted or top-dose-only effect; inactive = no such curve, though single readings can be large or run the other way.

experiment: qHTS of pediatric cancer cell lines to identify multiple opportunities for drug repurposing: Primary screen for Saos-2 cells (AID 1347097); settings: Saos-2 viability, CellTiter-Glo ATP luminescence, 48 h; series mostly up to 46 µM; activity change, negative = cytotoxic: at the top concentration; also: nearly all actives have a fitted effect of over 40% in size
Source text: Drug repurposing or repositioning has been offered as a strategy for drug development in oncology programs. This approach has special potential for childhood cancers and other rare or orphan diseases, where the expected return on new drug development has been a disincentive to pharmaceuticals. […] In this project we exploit the poly-pharmacology of drugs to discover new indications via phenotypic screening of a panel of 19 well-characterized cell lines derived from solid tumors seen in children and adolescents. The goal is to identify approved drugs with previously unrecognized anticancer properties that has the potential to reveal new mechanisms and biological processes involved in carcinogenesis or drug resistance. We employed a titration-based paradigm (quantitative high-throughput screening or qHTS), where all compounds were tested at multiple concentrations for their effect on cell viability. Concentration-response curves (CRCs) were derived directly from the primary screen, and both potency and efficacy values were used to identify compounds with robust bioactivity profiles. We screened the NIH Chemical Genomics Center (NCGC) Pharmaceutical Collection (NPC) and Mechanism Interrogation Plate (MIPE) small molecule collections of approved and investigational compounds against these cell lines; and measured metabolically active cells after 48 hours of compound treatment as a proxy for cell viability. […] Assay Submitter: Nathalia J. Martinez, National Center for Advancing Translational Sciences, National Institutes of Health, Rockville, MD, USA; email: natalia.martinez@nih.gov Shen, M et al. Quantitative high-throughput phenotypic screening of pediatric cancer cell lines identifies multiple opportunities for drug repurposing. Oncotarget 2017 Dec 19;9(4):4758-4772. PMID 29435139.
The cells were obtained from University of North Carolina (UNC), Pediatric Preclinical Testing Program (PPT), and Coriell Institute (CI). qHTS cell viability assay: Cells were assayed in growth media at a density of 500-1,000 cells/well. Five microliters of cells were dispensed into 1,536-well, white, solid-bottom, TC-treated plates (Greiner Bio One) using a multidrop dispenser and incubated at 37 degrees C, 5% CO2, under a humidified atmosphere for 5 hours. Twenty-three nanoliters of compounds and controls (neutral control DMSO or positive control bortezomib at final concentration of 2.3 µM) were subsequently transferred by Kalypsys pintool. For primary screens, the MIPE collection was tested at 11-point dilutions (final concentrations range from 0.78 nM to 46 µM) and the NPC collection at 8-point dilutions (final concentrations range from 0.59 nM to 46 µM). Compounds tested in follow-up screens were assayed at 11-point dilutions. Cells were incubated for 48 hours, followed by addition of 3 µL of CellTiter-Glo (Promega). After a 15 min incubation at room temperature, samples were analyzed for luminescence intensity using a ViewLux High-throughput CCD imager equipped with clear filters.
% is scaled to controls: 0 for no effect and ±100 for the full control effect; potency is read from the fitted curve at half-maximal effect.

Structure (SMILES) | Potency | activity change, negative = cytotoxic
O=C(O)C(=O)c1cn(Cc2ccccc2)c2ccc(-c3ccc(OC(F)(F)F)cc3)cc12 | 23.5 µM (active) | 
CCC(COC(=O)c1cc(OC)c(OC)c(OC)c1)(c1ccccc1)N(C)C (stereo not given) |  | 10.1% (inactive)
CNCC(O)c1ccc(O)cc1 (stereo not given) | inactive | 
C=CCN1CC[C@]23c4c5ccc(O)c4O[C@H]2C(=O)CC[C@@]3(O)[C@H]1C5 |  | 2.52% (inactive)
CCN(CC)CCOC(=O)C(O)(c1ccccc1)c1ccccc1 |  | -1.32% (inactive)
N#CC(C#N)=Cc1ccc(O)c(O)c1 |  | -7.01% (inactive)
CN(C)CCc1ccc(O)cc1 | inactive | 
Cc1sc2c(c1C)C(c1ccc(Cl)cc1)=N[C@@H](CC(=O)OC(C)(C)C)c1nnc(C)n1-2 | 1.48 µM (active) | 
COC[C@H]1OC(=O)c2coc3c2[C@@]1(C)C1=C(C3=O)C2CCC(=O)[C@@]2(C)C[C@H]1OC(C)=O (stereo not given in full) | 4.69 µM (active) | 
N[C@@H](Cc1ccc(Oc2cc(I)c(O)c(I)c2)c(I)c1)C(=O)O |  | -17.3% (inactive)
CC(=O)[C@H]1CC[C@H]2[C@@H]3CC[C@H]4C[C@H](O)CC[C@]4(C)[C@H]3C(=O)C[C@]12C |  | -5.75% (inactive)
N[C@@H](Cc1ccc(N(CCCl)CCCl)cc1)C(=O)O | 26.6 µM (active) and 16.6 µM (active) | 
NCC(O)c1ccc(O)cc1 (stereo not given) |  | 2.04% (inactive)
Oc1cc(Cl)ccc1Oc1ccc(Cl)cc1Cl | 24.8 µM (active) and 26.6 µM (active) | 
CC(=O)[C@H]1CC[C@H]2[C@@H]3CC[C@H]4C[C@](C)(O)CC[C@]4(C)[C@H]3CC[C@]12C |  | 7.79% (inactive)
O=C(NC(O)C(Cl)(Cl)Cl)NC(O)C(Cl)(Cl)Cl (stereo not given) |  | 10.4% (inactive)
COc1ccc(Cc2nccc3cc(OC)c(OC)cc23)cc1OC |  | -23.2% (inactive)
CCCC1CCCCN1 (stereo not given) |  | 2.84% (inactive)
CC(C)CC(N(C)C)C1(c2ccc(Cl)cc2)CCC1 (stereo not given) |  | -20.4% (inactive)
C#CCOC(C(=O)OCCN(C)C)(c1ccccc1)c1ccccc1 |  | 12.1% (inactive)

Structure (SMILES) | Potency | activity change, negative = cytotoxic
NCCc1cc(O)c(O)cc1O |  | -6.57% (inactive)
CCOP(=S)(OCC)Oc1cc(C)nc(C(C)C)n1 |  | 5.34% (inactive)
CCC1(C2=NCCN2)Cc2ccccc2O1 (stereo not given) |  | -10.4% (inactive)
CC(C)(N)Cc1ccc(Cl)cc1 |  | 20.1% (inactive)
Cc1cccc(C)c1NC(=O)CN1CCCC1=O |  | -2.79% (inactive)
Cn1c(CCCC(=O)O)nc2cc(N(CCCl)CCCl)ccc21 |  | -34% (inactive)
CC1NCCOC1c1ccccc1 (stereo not given) |  | 7.69% (inactive)
O=[N+]([O-])c1cc([As](=O)(O)O)ccc1O |  | 15.6% (inactive)
CNC(=O)c1ccc(N2C(=S)N(c3ccc(C#N)c(C(F)(F)F)c3)C(=O)C23CCC3)cc1F |  | 3.09% (inactive)
C=C1CC[C@@]2(O)[C@H]3Cc4ccc(O)c5c4[C@@]2(CCN3CC2CC2)[C@H]1O5 |  | 4.85% (inactive)
CCC(C(N)=O)N1CCCC1=O (stereo not given) |  | -24.1% (inactive)
CCN(C(C)=O)c1cccc(-c2ccnc3c(C#N)cnn23)c1 |  | 5.48% (inactive)
NN=C(N)N |  | 35.2% (inactive)
COc1ccc(C(CN(C)C)C2(O)CCCCC2)cc1 (stereo not given) | inactive | 
C=C(C)[C@H]1Cc2c(ccc3c2O[C@@H]2COc4cc(OC)c(OC)cc4[C@@H]2C3=O)O1 | 0.944 µM (active) | 
Nc1ccncc1 |  | 22% (inactive)
CC(O)(CS(=O)(=O)c1ccc(F)cc1)C(=O)Nc1ccc(C#N)c(C(F)(F)F)c1 (stereo not given) | 23.5 µM (active) | 
CN1C(=S)CN=C(c2ccccc2)c2cc(Cl)ccc21 |  | -0.104% (inactive)
C[C@@H]1O[C@@H](O[C@H]2C[C@@H](O)[C@]3(CO)[C@H]4[C@H](O)C[C@]5(C)[C@@H](C6=CC(=O)OC6)CC[C@]5(O)[C@@H]4CC[C@]3(O)C2)[C@H](O)[C@H](O)[C@H]1O | 59 nM (active) and 75 nM (active) | 
Cc1cccc(C)c1NC1=NCCCS1 |  | -8.71% (inactive)
